Assay results as given in the supplement of paper PMC12645437, “Orthogonal IMiD-Degron Pairs Induce Selective Protein Degradation in Cells” (ACS Chemical Biology, 2025).
In all, about 8,300 sequences were measured (“log2 fold change of degron read counts, EGFP-low vs EGFP+ sorted cells (limma voom), compound-induced degradation”: median about -1.1, highest 2% from about 3.2 on). This excerpt belongs to a sample that is enriched for the highest values.

T1: CRBN, Q96SW2
T1 chain: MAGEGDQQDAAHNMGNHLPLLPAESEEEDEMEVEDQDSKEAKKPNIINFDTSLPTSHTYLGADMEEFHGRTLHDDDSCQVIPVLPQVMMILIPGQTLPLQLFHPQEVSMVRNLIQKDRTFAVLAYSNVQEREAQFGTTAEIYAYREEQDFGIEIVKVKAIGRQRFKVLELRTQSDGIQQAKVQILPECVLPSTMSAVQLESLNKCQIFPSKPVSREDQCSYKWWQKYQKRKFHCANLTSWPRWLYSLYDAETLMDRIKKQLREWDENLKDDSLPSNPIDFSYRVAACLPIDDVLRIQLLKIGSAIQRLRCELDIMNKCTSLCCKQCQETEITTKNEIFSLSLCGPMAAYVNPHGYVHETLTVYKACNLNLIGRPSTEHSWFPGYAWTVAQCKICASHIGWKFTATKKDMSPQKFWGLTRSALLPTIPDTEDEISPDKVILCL


Target: T1, CRBN, Q96SW2
Assay: log2 fold change of degron read counts, EGFP-low vs EGFP+ sorted cells (limma voom), compound-induced degradation; higher = more compound-induced degradation of the degron-EGFP fusion; degrons are variants of IKZF1/3 zinc finger 2; compound dose not given here
Conditions: Jurkat, 18 h
[1] = compound: compound 19 (5-tert-butyl-thalidomide)
[2] = compound: compound 22 (5-morpholino-thalidomide)
[3] = compound: compound 33 (diphenyl IMiD analogue)
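Also: pooled lentiviral library of zinc finger degron-EGFP fusions in mCherry-positive Jurkat cells, FACS-sorted after compound exposure, with degron abundance counted by next-generation sequencing.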

Row | Sequence | log2 fold change of degron read counts [1] | log2 fold change of degron read counts [2] | log2 fold change of degron read counts [3] | log2 fold change of degron read counts (compound: thalidomide)
1 | FECDQCGALFTQKGNLLRHIKL [46F_47E_49D_50Q_52G_53A_54L_55F_67L_, Q9UKT9] | -3.05 | -3.86 | -3.38 | -2.52
2 | FDCNVCGAFFTQKGNLLRHIKL [46F_47D_49N_50V_52G_53A_54F_55F_67L_, Q9UKT9] | -2.06 | -2.22 | -1.25 | -1.25
3 | FRCEICGAHFTQKGNLLRHIKL [46F_47R_49E_50I_52G_53A_54H_55F_67L_, Q9UKT9] | -0.542 | -0.83 | 0.979 | 0.735
4 | LDCEICGFNCTQKGNLLRHIKL [46L_47D_49E_50I_52G_53F_54N_55C_67L_, Q9UKT9] | -1.97 | -2.54 | -2.01 | -1.74
5 | FRCEVCGAAFTQKGNLLRHIKL [46F_47R_49E_50V_52G_53A_54A_55F_67L_, Q9UKT9] | 2.61 | 2.62 | 2.86 | 2.62
6 | FECEVCGAAFTQKGNLLRHIKL [46F_47E_49E_50V_52G_53A_54A_55F_67L_, Q9UKT9] | 2.56 | -0.651 | 1.75 | 2.51
7 | FLCEVCGAAFTQKGNLLRHIKL [46F_47L_49E_50V_52G_53A_54A_55F_67L_, Q9UKT9] | 1.91 | 0.166 | 1.52 | 1.55
8 | FACEVCGAAFTQKGNLLRHIKL [46F_47A_49E_50V_52G_53A_54A_55F_67L_, Q9UKT9] | 3.64 | 2.99 | 1.02 | 1.31
9 | FICEVCGAAFTQKGNLLRHIKL [46F_47I_49E_50V_52G_53A_54A_55F_67L_, Q9UKT9] | 0.0772 | 3 | 2.31 | 3.04
10 | FFCPVCGAAFTQKGNLLRHIKL [46F_47F_49P_50V_52G_53A_54A_55F_67L_, Q9UKT9] | 2.88 | 2.91 | 2.41 | 1.09
11 | FVCEVCGAAFTQKGNLLRHIKL [46F_47V_49E_50V_52G_53A_54A_55F_67L_, Q9UKT9] | 1.64 | 3.28 | 2.3 | 3.36
12 | FFCEVCGAAFTQKGNLLRHIKL [46F_47F_49E_50V_52G_53A_54A_55F_67L_, Q9UKT9] | 3.47 | 3.39 | 2.35 | 1.61
13 | FICNVCGAQFTQKGNLLRHIKL [46F_47I_49N_50V_52G_53A_54Q_55F_67L_, Q9UKT9] | -1.95 | 0.393 | 2 | 0.761
14 | FWCEQCGAIFTQKGNLLRHIKL [46F_47W_49E_50Q_52G_53A_54I_55F_67L_, Q9UKT9] | -0.201 | 0.552 | 0.154 | -1.07
15 | FICEVCGAIFTQKGNLLRHIKL [46F_47I_49E_50V_52G_53A_54I_55F_67L_, Q9UKT9] | -1.14 | 0.0357 | 2.04 | 1.14
16 | FRCEVCGAIFTQKGNLLRHIKL [46F_47R_49E_50V_52G_53A_54I_55F_67L_, Q9UKT9] | -1.36 | -1.29 | 0.815 | 1.07
17 | FVCEVCGAIFTQKGNLLRHIKL [46F_47V_49E_50V_52G_53A_54I_55F_67L_, Q9UKT9] | -1.03 | -0.779 | 1.43 | 1.47
18 | FQCEVCGAIFTQKGNLLRHIKL [46F_47Q_49E_50V_52G_53A_54I_55F_67L_, Q9UKT9] | -1.13 | 3.07 | 2.65 | 3.7
19 | FYCEVCGAIFTQKGNLLRHIKL [46F_47Y_49E_50V_52G_53A_54I_55F_67L_, Q9UKT9] | 2.89 | 3.45 | 2.43 | 0.38
20 | FSCEVCGAIFTQKGNLLRHIKL [46F_47S_49E_50V_52G_53A_54I_55F_67L_, Q9UKT9] | 1.27 | 0.887 | 1.42 | 0.379
